Results published in publication PMC7862700, “An all-to-all approach to the identification of sequence-specific readers for epigenetic DNA modifications on cytosine”.

Assays:
Assay in all cases: DAPPL (digital affinity profiling via proximity ligation, sequencing); 10 mM Tris-HCl pH 7.5, 50 mM NaCl, 1 mM DTT, 4% glycerol, room temperature, 30 min; GST-TFs on glutathione beads, 16-mer random dsDNA library, 0.1% formaldehyde crosslink after washing; high values mean tight binding
Conditions in all cases: protein: recombinant; tags: N-terminal GST; dsDNA, one strand shown
ERF = target: T1, ERF (Homo sapiens, UniProt P50548 1-548)
T1 sequence: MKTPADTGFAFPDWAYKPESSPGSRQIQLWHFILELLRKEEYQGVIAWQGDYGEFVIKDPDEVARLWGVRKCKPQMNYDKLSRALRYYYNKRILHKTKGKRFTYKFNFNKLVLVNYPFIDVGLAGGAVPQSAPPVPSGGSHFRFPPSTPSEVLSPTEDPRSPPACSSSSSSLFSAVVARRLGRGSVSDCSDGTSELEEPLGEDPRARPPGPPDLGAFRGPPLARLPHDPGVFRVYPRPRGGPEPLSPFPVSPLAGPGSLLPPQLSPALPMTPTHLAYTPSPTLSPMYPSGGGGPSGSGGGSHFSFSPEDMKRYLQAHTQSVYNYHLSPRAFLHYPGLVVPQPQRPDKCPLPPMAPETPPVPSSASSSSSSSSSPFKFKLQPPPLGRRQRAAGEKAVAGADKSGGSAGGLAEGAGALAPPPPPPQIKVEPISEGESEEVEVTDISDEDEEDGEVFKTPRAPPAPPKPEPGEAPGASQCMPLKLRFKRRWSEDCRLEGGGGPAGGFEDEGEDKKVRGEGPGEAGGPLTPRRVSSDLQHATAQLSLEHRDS
Summary of the method: (§1)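 Binding signal is each hexamer's read frequency for a factor divided by its frequency in the tag-only sample. The factors were GST-fused human transcription factors from yeast, captured on glutathione beads, DNA-barcoded and pooled with that sample. Pools were incubated with 200 nmole of a random double-stranded 16-mer DNA library in Tris/NaCl/DTT/glycerol buffer at room temperature for 30 min, then washed, crosslinked with 0.1% formaldehyde, proximity-ligated with BsaI/T4 ligase (1 h, 37 °C), PCR-amplified and sequenced on an Illumina NextSeq500.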

ETV3L = target: T2, ETV3L (Homo sapiens, UniProt Q6ZN32 1-361)
T2 sequence: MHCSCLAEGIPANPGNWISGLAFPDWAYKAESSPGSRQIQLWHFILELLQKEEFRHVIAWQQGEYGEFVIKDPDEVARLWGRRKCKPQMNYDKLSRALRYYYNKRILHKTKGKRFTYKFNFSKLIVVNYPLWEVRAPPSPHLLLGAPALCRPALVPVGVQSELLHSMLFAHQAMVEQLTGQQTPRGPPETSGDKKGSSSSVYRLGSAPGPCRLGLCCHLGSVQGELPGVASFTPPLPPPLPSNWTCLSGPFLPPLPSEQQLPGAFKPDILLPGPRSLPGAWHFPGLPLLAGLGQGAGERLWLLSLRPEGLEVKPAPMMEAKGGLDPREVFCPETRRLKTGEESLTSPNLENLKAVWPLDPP
Summary of the method: as §1

ETS2 = target: T3, ETS2 (Homo sapiens, UniProt P15036 1-469)
T3 sequence: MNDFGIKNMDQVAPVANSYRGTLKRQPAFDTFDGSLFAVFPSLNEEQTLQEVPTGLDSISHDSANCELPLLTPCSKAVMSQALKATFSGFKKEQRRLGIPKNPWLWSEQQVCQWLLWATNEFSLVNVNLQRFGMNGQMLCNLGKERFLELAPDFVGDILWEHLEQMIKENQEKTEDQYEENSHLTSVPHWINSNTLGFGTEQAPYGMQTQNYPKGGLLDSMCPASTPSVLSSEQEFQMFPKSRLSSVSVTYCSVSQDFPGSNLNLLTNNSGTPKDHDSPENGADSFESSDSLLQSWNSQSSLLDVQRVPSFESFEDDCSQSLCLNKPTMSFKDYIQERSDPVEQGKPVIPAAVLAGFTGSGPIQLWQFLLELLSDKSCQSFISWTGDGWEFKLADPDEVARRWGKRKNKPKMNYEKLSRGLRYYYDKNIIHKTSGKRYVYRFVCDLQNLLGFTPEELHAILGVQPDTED
Summary of the method: as §1

SPDEF = target: T4, SPDEF (Homo sapiens, UniProt O95238 1-335)
T4 sequence: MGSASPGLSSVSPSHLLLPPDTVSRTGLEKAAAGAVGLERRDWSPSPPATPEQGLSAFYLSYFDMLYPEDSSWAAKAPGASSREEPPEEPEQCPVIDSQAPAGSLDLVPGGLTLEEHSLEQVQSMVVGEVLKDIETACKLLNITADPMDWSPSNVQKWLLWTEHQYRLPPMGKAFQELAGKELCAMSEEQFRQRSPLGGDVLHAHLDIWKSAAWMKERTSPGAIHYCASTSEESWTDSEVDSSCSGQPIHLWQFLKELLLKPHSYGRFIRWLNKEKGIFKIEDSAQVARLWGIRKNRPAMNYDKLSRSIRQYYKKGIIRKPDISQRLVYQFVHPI
Summary of the method: as §1

ETV7 = target: T5, ETV7 (Homo sapiens, UniProt Q9Y603 1-341)
T5 sequence: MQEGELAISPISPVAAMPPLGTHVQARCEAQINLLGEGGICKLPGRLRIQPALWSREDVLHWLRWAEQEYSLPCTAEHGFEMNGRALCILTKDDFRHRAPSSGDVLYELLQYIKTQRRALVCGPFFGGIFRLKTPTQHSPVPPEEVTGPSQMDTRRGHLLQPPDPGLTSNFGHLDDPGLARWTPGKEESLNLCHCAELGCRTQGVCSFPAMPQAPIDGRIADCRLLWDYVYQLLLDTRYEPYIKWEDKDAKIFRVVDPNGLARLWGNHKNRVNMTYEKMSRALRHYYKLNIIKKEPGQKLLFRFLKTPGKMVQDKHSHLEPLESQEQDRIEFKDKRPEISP
Summary of the method: as §1

ELF5 = target: T6, ELF5 (Homo sapiens, UniProt Q9UKW6-2 1-255)
T6 sequence: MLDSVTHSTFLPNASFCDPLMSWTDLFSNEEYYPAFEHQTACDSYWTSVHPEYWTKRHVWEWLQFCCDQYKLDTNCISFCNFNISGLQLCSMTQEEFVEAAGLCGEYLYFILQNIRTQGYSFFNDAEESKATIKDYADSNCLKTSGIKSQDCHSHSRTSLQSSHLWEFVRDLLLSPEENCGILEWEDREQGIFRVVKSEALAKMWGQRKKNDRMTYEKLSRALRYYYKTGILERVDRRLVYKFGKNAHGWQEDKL
Summary of the method: as §1

ETV3 = target: T7, ETV3 (Homo sapiens, UniProt P41162-2 1-143)
T7 sequence: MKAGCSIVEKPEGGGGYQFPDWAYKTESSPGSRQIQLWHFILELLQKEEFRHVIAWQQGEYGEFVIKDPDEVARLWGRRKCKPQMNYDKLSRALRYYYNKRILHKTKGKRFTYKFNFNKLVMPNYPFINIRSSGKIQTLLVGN
Summary of the method: as §1

ETV6 = ETV6 (Homo sapiens, UniProt P41212 1-452)
Summary of the method: as §1

Chain of ETV6 (P41212 whole entry): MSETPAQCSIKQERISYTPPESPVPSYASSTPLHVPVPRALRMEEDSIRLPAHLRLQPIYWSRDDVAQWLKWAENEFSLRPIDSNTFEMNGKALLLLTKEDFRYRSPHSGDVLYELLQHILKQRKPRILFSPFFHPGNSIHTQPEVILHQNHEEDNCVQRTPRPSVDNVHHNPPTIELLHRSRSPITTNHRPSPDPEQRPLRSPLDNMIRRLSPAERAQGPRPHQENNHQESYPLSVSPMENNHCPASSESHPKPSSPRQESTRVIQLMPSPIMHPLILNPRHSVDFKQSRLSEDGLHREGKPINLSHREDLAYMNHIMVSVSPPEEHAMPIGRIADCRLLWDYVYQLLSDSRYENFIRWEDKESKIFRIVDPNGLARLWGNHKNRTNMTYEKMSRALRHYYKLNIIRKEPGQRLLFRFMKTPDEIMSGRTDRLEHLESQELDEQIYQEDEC

| Sequence | binding signal (ERF) | binding signal (ETV3L) | binding signal (ETS2) | binding signal (SPDEF) | binding signal (ETV7) | binding signal (ELF5) | binding signal (ETV3) | binding signal (ETV6) |
| --- | --- | --- | --- | --- | --- | --- | --- | --- |
| ACGTTT | 1.18 fold enrichment (6-mer frequency, TF over GST control) | 1.13 fold enrichment (6-mer frequency, TF over GST control) | 1.2 fold enrichment (6-mer frequency, TF over GST control) | 1.21 fold enrichment (6-mer frequency, TF over GST control) | 1.33 fold enrichment (6-mer frequency, TF over GST control) | 1.23 fold enrichment (6-mer frequency, TF over GST control) | 1.1 fold enrichment (6-mer frequency, TF over GST control) | 1.33 fold enrichment (6-mer frequency, TF over GST control) |
| TTCTGC | 1.55 fold enrichment (6-mer frequency, TF over GST control) | 1.4 fold enrichment (6-mer frequency, TF over GST control) | 1.33 fold enrichment (6-mer frequency, TF over GST control) | 1.38 fold enrichment (6-mer frequency, TF over GST control) | 1.43 fold enrichment (6-mer frequency, TF over GST control) | 1.38 fold enrichment (6-mer frequency, TF over GST control) | 1.33 fold enrichment (6-mer frequency, TF over GST control) | 1.47 fold enrichment (6-mer frequency, TF over GST control) |
| TCCATG | 1.1 fold enrichment (6-mer frequency, TF over GST control) | 1.17 fold enrichment (6-mer frequency, TF over GST control) | 1.1 fold enrichment (6-mer frequency, TF over GST control) | 1.1 fold enrichment (6-mer frequency, TF over GST control) | 1.03 fold enrichment (6-mer frequency, TF over GST control) | 1.11 fold enrichment (6-mer frequency, TF over GST control) | 1.19 fold enrichment (6-mer frequency, TF over GST control) | 1.2 fold enrichment (6-mer frequency, TF over GST control) |
| TCGTTT | 1.07 fold enrichment (6-mer frequency, TF over GST control) | 1.15 fold enrichment (6-mer frequency, TF over GST control) | 1.28 fold enrichment (6-mer frequency, TF over GST control) | 1.12 fold enrichment (6-mer frequency, TF over GST control) | 1.31 fold enrichment (6-mer frequency, TF over GST control) | 1.27 fold enrichment (6-mer frequency, TF over GST control) | 1.25 fold enrichment (6-mer frequency, TF over GST control) | 1.15 fold enrichment (6-mer frequency, TF over GST control) |
| AATGTA | 1.14 fold enrichment (6-mer frequency, TF over GST control) | 1.1 fold enrichment (6-mer frequency, TF over GST control) | 1.25 fold enrichment (6-mer frequency, TF over GST control) | 1.2 fold enrichment (6-mer frequency, TF over GST control) | 1.15 fold enrichment (6-mer frequency, TF over GST control) | 1.21 fold enrichment (6-mer frequency, TF over GST control) | 1.17 fold enrichment (6-mer frequency, TF over GST control) | 1.15 fold enrichment (6-mer frequency, TF over GST control) |
| CGTTTC | 1.74 fold enrichment (6-mer frequency, TF over GST control) | 1.64 fold enrichment (6-mer frequency, TF over GST control) | 1.74 fold enrichment (6-mer frequency, TF over GST control) | 1.75 fold enrichment (6-mer frequency, TF over GST control) | 1.98 fold enrichment (6-mer frequency, TF over GST control) | 2.04 fold enrichment (6-mer frequency, TF over GST control) | 1.83 fold enrichment (6-mer frequency, TF over GST control) | 1.95 fold enrichment (6-mer frequency, TF over GST control) |
| CCATAT | 1.23 fold enrichment (6-mer frequency, TF over GST control) | 1.27 fold enrichment (6-mer frequency, TF over GST control) | 1.22 fold enrichment (6-mer frequency, TF over GST control) | 1.33 fold enrichment (6-mer frequency, TF over GST control) | 1.16 fold enrichment (6-mer frequency, TF over GST control) | 1.24 fold enrichment (6-mer frequency, TF over GST control) | 1.19 fold enrichment (6-mer frequency, TF over GST control) | 1.15 fold enrichment (6-mer frequency, TF over GST control) |
| ATCATC | 1.08 fold enrichment (6-mer frequency, TF over GST control) | 1.23 fold enrichment (6-mer frequency, TF over GST control) | 1.25 fold enrichment (6-mer frequency, TF over GST control) | 1.16 fold enrichment (6-mer frequency, TF over GST control) | 1 fold enrichment (6-mer frequency, TF over GST control) | 1.17 fold enrichment (6-mer frequency, TF over GST control) | 1.23 fold enrichment (6-mer frequency, TF over GST control) | 1.1 fold enrichment (6-mer frequency, TF over GST control) |
| GGGCCT | 1.37 fold enrichment (6-mer frequency, TF over GST control) | 1.21 fold enrichment (6-mer frequency, TF over GST control) | 1.21 fold enrichment (6-mer frequency, TF over GST control) | 1.24 fold enrichment (6-mer frequency, TF over GST control) | 1.24 fold enrichment (6-mer frequency, TF over GST control) | 1.17 fold enrichment (6-mer frequency, TF over GST control) | 1.21 fold enrichment (6-mer frequency, TF over GST control) | 1.21 fold enrichment (6-mer frequency, TF over GST control) |
| CCGGCT | 1.59 fold enrichment (6-mer frequency, TF over GST control) | 1.69 fold enrichment (6-mer frequency, TF over GST control) | 1.71 fold enrichment (6-mer frequency, TF over GST control) | 2.32 fold enrichment (6-mer frequency, TF over GST control) | 1.74 fold enrichment (6-mer frequency, TF over GST control) | 1.92 fold enrichment (6-mer frequency, TF over GST control) | 1.7 fold enrichment (6-mer frequency, TF over GST control) | 1.77 fold enrichment (6-mer frequency, TF over GST control) |
| TCATTT | 1.37 fold enrichment (6-mer frequency, TF over GST control) | 1.47 fold enrichment (6-mer frequency, TF over GST control) | 1.41 fold enrichment (6-mer frequency, TF over GST control) | 1.22 fold enrichment (6-mer frequency, TF over GST control) | 1.37 fold enrichment (6-mer frequency, TF over GST control) | 1.32 fold enrichment (6-mer frequency, TF over GST control) | 1.3 fold enrichment (6-mer frequency, TF over GST control) | 1.35 fold enrichment (6-mer frequency, TF over GST control) |
| TAAGAA | 1.11 fold enrichment (6-mer frequency, TF over GST control) | 1.09 fold enrichment (6-mer frequency, TF over GST control) | 1.03 fold enrichment (6-mer frequency, TF over GST control) | 1.06 fold enrichment (6-mer frequency, TF over GST control) | 1.12 fold enrichment (6-mer frequency, TF over GST control) | 1.03 fold enrichment (6-mer frequency, TF over GST control) | 1.07 fold enrichment (6-mer frequency, TF over GST control) | 1.08 fold enrichment (6-mer frequency, TF over GST control) |
| TATATT | 1.43 fold enrichment (6-mer frequency, TF over GST control) | 1.5 fold enrichment (6-mer frequency, TF over GST control) | 1.31 fold enrichment (6-mer frequency, TF over GST control) | 1.32 fold enrichment (6-mer frequency, TF over GST control) | 1.4 fold enrichment (6-mer frequency, TF over GST control) | 1.35 fold enrichment (6-mer frequency, TF over GST control) | 1.44 fold enrichment (6-mer frequency, TF over GST control) | 1.37 fold enrichment (6-mer frequency, TF over GST control) |
| CGCCCT | 1.37 fold enrichment (6-mer frequency, TF over GST control) | 1.34 fold enrichment (6-mer frequency, TF over GST control) | 1.38 fold enrichment (6-mer frequency, TF over GST control) | 1.31 fold enrichment (6-mer frequency, TF over GST control) | 1.51 fold enrichment (6-mer frequency, TF over GST control) | 1.22 fold enrichment (6-mer frequency, TF over GST control) | 1.34 fold enrichment (6-mer frequency, TF over GST control) | 1.31 fold enrichment (6-mer frequency, TF over GST control) |
